# Assay results from the supplement of paper PMC8975748.
# Structures can show the parent of a compound that is named as a salt. ± gives the standard deviation of the averaged measurements.
# Key:
# [1] = tested on: Saccharomyces cerevisiae BY4741 SeMeCo community; assay: mean cell size (pixel area) (pixels); higher = larger cells; conditions: 10 µM; 24 h; SM minimal medium
# Summary of the method: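 Drug was acoustically predosed into 384-well plates to a final 10 µM in SM medium, and each well received 70 µl of Saccharomyces cerevisiae BY4741 diluted to OD600 = 0.3 from an overnight preculture at OD600 = 1.0. This four-plasmid fluorescent community carries one fluorescent marker per plasmid, and each plasmid complements one auxotrophy. After 24 h, the cells were fixed with paraformaldehyde and imaged by automated confocal microscopy, and Harmony analysis yielded mean cell pixel area per well. Each value is averaged over 3 replicates. Same SeMeCo high-content imaging drug screen: Selleck FDA-approved drugs at 10 µM, 24 h in SM medium, 384-well plates, 3 replicates.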
# [2] = tested on: Saccharomyces cerevisiae BY4741 SeMeCo community; assay: z-score of prototroph abundance vs DMSO median; higher = larger share of this subpopulation than in DMSO controls; conditions: 10 µM; 24 h; SM minimal medium; subpopulation (auxotrophy): Prototroph
# Summary of the method: (§1)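 Scoring was based on each subpopulation's abundance, expressed as a z-score against the vehicle-well median. A Saccharomyces cerevisiae BY4741 community with four plasmids, each restoring one auxotrophy and encoding a distinct fluorescent protein, was pre-grown overnight to OD600 1.0, diluted to 0.3, and added at 70 µl to 384-well plates acoustically predosed with library drugs (10 µM final). It then grew 24 h in minimal SM medium before paraformaldehyde fixation and automated confocal microscopy, with single-auxotroph fluorescent strains setting thresholds and autofluorescence correction.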
# [3] = tested on: Saccharomyces cerevisiae BY4741 SeMeCo community; assay: z-score of subpopulation abundance vs DMSO median, subpopulation auxotrophic for M; higher = larger share of this subpopulation than in DMSO controls; conditions: 10 µM; 24 h; SM minimal medium; subpopulation (auxotrophy): M
# Summary of the method: as §1
# [4] = tested on: Saccharomyces cerevisiae BY4741 SeMeCo community; assay: z-score of subpopulation abundance vs DMSO median, subpopulation auxotrophic for L; higher = larger share of this subpopulation than in DMSO controls; conditions: 10 µM; 24 h; SM minimal medium; subpopulation (auxotrophy): L
# Summary of the method: as §1
# [5] = tested on: Saccharomyces cerevisiae BY4741 SeMeCo community; assay: z-score of subpopulation abundance vs DMSO median, subpopulation auxotrophic for U; higher = larger share of this subpopulation than in DMSO controls; conditions: 10 µM; 24 h; SM minimal medium; subpopulation (auxotrophy): U
# Summary of the method: as §1
# [6] = tested on: Saccharomyces cerevisiae BY4741 SeMeCo community; assay: z-score of subpopulation abundance vs DMSO median, subpopulation auxotrophic for H; higher = larger share of this subpopulation than in DMSO controls; conditions: 10 µM; 24 h; SM minimal medium; subpopulation (auxotrophy): H
# Summary of the method: as §1
# [7] = tested on: Saccharomyces cerevisiae BY4741 SeMeCo community; assay: z-score of subpopulation abundance vs DMSO median, subpopulation auxotrophic for LU; higher = larger share of this subpopulation than in DMSO controls; conditions: 10 µM; 24 h; SM minimal medium; subpopulation (auxotrophy): LU
# Summary of the method: as §1
# [8] = tested on: Saccharomyces cerevisiae BY4741 SeMeCo community; assay: z-score of subpopulation abundance vs DMSO median, subpopulation auxotrophic for LM; higher = larger share of this subpopulation than in DMSO controls; conditions: 10 µM; 24 h; SM minimal medium; subpopulation (auxotrophy): LM
# Summary of the method: as §1
# [9] = tested on: Saccharomyces cerevisiae BY4741 SeMeCo community; assay: z-score of subpopulation abundance vs DMSO median, subpopulation auxotrophic for HM; higher = larger share of this subpopulation than in DMSO controls; conditions: 10 µM; 24 h; SM minimal medium; subpopulation (auxotrophy): HM
# Summary of the method: as §1
# [10] = tested on: Saccharomyces cerevisiae BY4741 SeMeCo community; assay: z-score of subpopulation abundance vs DMSO median, subpopulation auxotrophic for HU; higher = larger share of this subpopulation than in DMSO controls; conditions: 10 µM; 24 h; SM minimal medium; subpopulation (auxotrophy): HU
# Summary of the method: as §1
# [11] = tested on: Saccharomyces cerevisiae BY4741 SeMeCo community; assay: z-score of subpopulation abundance vs DMSO median, subpopulation auxotrophic for UM; higher = larger share of this subpopulation than in DMSO controls; conditions: 10 µM; 24 h; SM minimal medium; subpopulation (auxotrophy): UM
# Summary of the method: as §1
# [12] = tested on: Saccharomyces cerevisiae BY4741 SeMeCo community; assay: z-score of subpopulation abundance vs DMSO median, subpopulation auxotrophic for HL; higher = larger share of this subpopulation than in DMSO controls; conditions: 10 µM; 24 h; SM minimal medium; subpopulation (auxotrophy): HL
# Summary of the method: as §1
# [13] = tested on: Saccharomyces cerevisiae BY4741 SeMeCo community; assay: z-score of subpopulation abundance vs DMSO median, subpopulation auxotrophic for HLU; higher = larger share of this subpopulation than in DMSO controls; conditions: 10 µM; 24 h; SM minimal medium; subpopulation (auxotrophy): HLU
# Summary of the method: as §1
# [14] = tested on: Saccharomyces cerevisiae BY4741 SeMeCo community; assay: z-score of subpopulation abundance vs DMSO median, subpopulation auxotrophic for HLM; higher = larger share of this subpopulation than in DMSO controls; conditions: 10 µM; 24 h; SM minimal medium; subpopulation (auxotrophy): HLM
# Summary of the method: as §1
# [15] = tested on: Saccharomyces cerevisiae BY4741 SeMeCo community; assay: z-score of subpopulation abundance vs DMSO median, subpopulation auxotrophic for HUM; higher = larger share of this subpopulation than in DMSO controls; conditions: 10 µM; 24 h; SM minimal medium; subpopulation (auxotrophy): HUM
# Summary of the method: as §1
# [16] = tested on: Saccharomyces cerevisiae BY4741 SeMeCo community; assay: z-score of subpopulation abundance vs DMSO median, subpopulation auxotrophic for LUM; higher = larger share of this subpopulation than in DMSO controls; conditions: 10 µM; 24 h; SM minimal medium; subpopulation (auxotrophy): LUM
# Summary of the method: as §1
# [17] = tested on: Saccharomyces cerevisiae BY4741 SeMeCo community; assay: z-score of subpopulation abundance vs DMSO median, subpopulation auxotrophic for HLUM; higher = larger share of this subpopulation than in DMSO controls; conditions: 10 µM; 24 h; SM minimal medium; subpopulation (auxotrophy): HLUM
# Summary of the method: as §1
SMILES,mean cell size [1],z-score of prototroph abundance [2],z-score of subpopulation abundance [3],z-score of subpopulation abundance [4],z-score of subpopulation abundance [5],z-score of subpopulation abundance [6],z-score of subpopulation abundance [7],z-score of subpopulation abundance [8],z-score of subpopulation abundance [9],z-score of subpopulation abundance [10],z-score of subpopulation abundance [11],z-score of subpopulation abundance [12],z-score of subpopulation abundance [13],z-score of subpopulation abundance [14],z-score of subpopulation abundance [15],z-score of subpopulation abundance [16],z-score of subpopulation abundance [17]
CC(C)(C)C(=O)OCOC(=O)[C@@H]1N2C(=O)[C@@H](/N=C/N3CCCCCC3)[C@H]2SC1(C)C [Pivmecillinam hydrochloride],12.3 ± 0.13,-0.55,-0.74,0.41,0.34,0.1,0.57,-0.18,-0.25,-0.03,-0.01,0.29,-0.02,-0.52,-0.16,-0.28,-0.19
Cc1cc(O)c(C(=O)N[C@@H](C(=O)N[C@@H]2C(=O)N3C(C(=O)O)=C(CSc4nnnn4C)CS[C@H]23)c2ccc(O)cc2)cn1 [Cefpiramide sodium],12.3 ± 0.13,-0.28,0.99,-0.92,0.61,-0.05,-0.12,-0.42,0.57,0.5,0.29,–,0.16,-0.6,-0.35,-0.42,-0.55
COc1ccc2cc(C(=O)O)ccc2c1 [6-Methoxy-2-naphthoic acid],13.4 ± 0.15,2.36,-2.65,0.27,-1.91,2.01,-1.63,-1.51,0.22,-0.63,-3.74,–,0.62,3.71,-1.83,-0.89,1.63
COc1ccccc1N1CCN(CCCNc2cc(=O)n(C)c(=O)n2C)CC1 [Urapidil HCl],12.49 ± 0.088,-0.23,-0.32,-1,1.09,-0.78,0.29,-0.25,-0.81,0.01,–,-0.53,-0.11,-0.67,-0.59,-0.71,-0.28
C[C@]12CC[C@@H]3c4ccc(O)cc4CC[C@H]3[C@@H]1CC[C@@H]2O [Estradiol],12.7 ± 0.21,0.44,0.4,-0.14,0.01,0.3,-0.02,-0.16,-0.39,-1.02,-0.27,-0.05,0.9,-0.66,-0.92,0.18,1.17
CC(=O)O[C@H]1C[C@@]2(C)[C@@H](C[C@@H](O)[C@H]3[C@@]4(C)CC[C@@H](O)[C@@H](C)[C@@H]4CC[C@@]32C)/C1=C(\CCC=C(C)C)C(=O)O [Fusidate Sodium],12.64 ± 0.067,-0.65,0,-0.11,0.34,1.44,0.21,-0.02,0.57,2,-0.27,1.13,1.2,1.04,1.17,-0.25,-0.08
CN1C(C(=O)Nc2ccccn2)=C(O)c2sc(Cl)cc2S1(=O)=O [Lornoxicam],12.1 ± 0.13,-0.29,-0.04,-0.14,0.67,-0.26,-0.21,-0.22,-0.77,0.59,0.21,-0.56,-0.19,0.08,-0.27,0.46,-0.1
O=C(c1ccccc1)c1ccc2n1CCC2C(=O)O (stereo unspecified) [Ketorolac],12.6 ± 0.32,0.73,0,-0.04,-0.78,-0.3,-0.64,0.62,-0.76,-1.29,-1.16,0.33,-0.97,-0.11,-0.93,-0.52,-0.11
Cc1cc2c(s1)Nc1ccccc1N=C2N1CCN(C)CC1 [Olanzapine],12.5 ± 0.2,0.17,0.84,-0.11,-0.29,-0.12,-0.6,0.65,0.2,0.19,–,-0.15,0.07,-0.05,-0.5,-0.6,0.21
CCn1cc(C(=O)O)c(=O)c2cc(F)c(N3CCNCC3)nc21 [Enoxacin Sesquihydrate],12.2 ± 0.23,-0.92,0.76,-0.96,1.2,-1.49,0.91,0,0.03,0.47,–,-0.59,-0.17,-0.85,0.88,0.36,-0.27
C#C[C@]1(O)CC[C@H]2[C@@H]3CCC4=Cc5oncc5C[C@]4(C)[C@H]3CC[C@@]21C [Danazol],12.2 ± 0.23,0,-0.89,-0.15,0.53,-0.48,0.13,0.04,-0.49,0.32,0.52,-0.13,-0.45,-0.39,0.74,0.22,-0.4
COc1ccc2cc3[n+](cc2c1OC)CCc1cc2c(cc1-3)OCO2 [Berberine Sulfate],12.3 ± 0.28,-0.5,0.74,-1.84,1.36,-0.31,-0.21,-0.28,0.24,0.8,0.73,-0.5,0.06,0.13,0.71,-0.27,-0.34
CCCCN1CCCCC1C(=O)Nc1c(C)cccc1C (stereo unspecified) [Bupivacaine HCl],12.48 ± 0.1,0.23,0.05,-0.57,0.36,0.67,-0.05,-0.93,0.01,-0.26,–,-0.36,-0.41,0.32,-0.41,-0.72,-0.67
Cc1cc(/C=C/c2ccc3cc(N(C)C)ccc3[n+]2C)c(C)n1-c1ccccc1 [pyrvinium],12.38 ± 0.085,0.55,0.61,-1.29,0.84,-3.04,0.05,-0.19,-0.29,-0.67,1.08,–,-0.46,-0.3,-0.73,-0.14,-0.49
